From PubChem BioAssay
Activity calls are given as the source filed them.

What was measured:
[1] = E. coli DRC41 culture turbidity changes, primary screen, E. coli filamentation inducer project, strain DRC41, OD650, 48 h (AID 1152);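 further: E. coli MC1000 strain DRC41 lacking acrAB efflux pump and sulA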; details: E. coli DRC41 (acrAB sulA), higher = more signal, called active from +8 up or from −8 down
[2] = small-molecule binders of probe aLefty1, primary screen, biochemical, small-molecule microarray, 635/667 nm fluorescence (AID 1153); details: higher = more signal;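 further: score merges spot fluorescence with signal-to-noise ratio from the scanned slide images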
[3] = PSAC antagonists in infected red cells, primary screen, cell-based, P. falciparum Indochina, OD700, 1 h (AID 1154); details: P. falciparum Indochina infected RBC osmotic lysis, higher = more signal, called active from +8 up or from −8 down
[4] = PSAC antagonists in infected red cells, primary screen, cell-based, P. falciparum Indochina, OD700, 2 h (AID 1155);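 further: lysis reports solute entry through the parasite surface anion channel PSAC; channel blockers reduce lysis of infected cells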; details: P. falciparum Indochina infected erythrocytes, osmotic lysis OD700; higher = more signal, called active from +8 up or from −8 down
[5] = osmotic lysis modulators in infected erythrocytes, primary screen, PSAC antagonist project, cell-based, P. falciparum Indochina, OD700, 3 h (AID 1156); details: higher = more signal, called active from +8 up or from −8 down
[6] = PSAC antagonists in infected red cells, primary screen, cell-based, P. falciparum Indochina, OD700, 18 h (AID 1157); details: P. falciparum Indochina infected erythrocytes, osmotic lysis OD700, 18 h; higher = more signal, called active from +8 up or from −8 down
[7] = modulators of S6 phosphorylation in cells, primary screen, cell-based, A549, cytoblot, luminescence, serum-stimulated (AID 1158); details: A549 phospho-S6 cytoblot, 5 h, higher = more signal;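 further: serum-stimulated A549 lung adenocarcinoma cells; signal is phosphorylated S6 detected by cytoblot immunostaining with HRP secondary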
[8] = biological target: NADPH oxidase 2 (Homo sapiens) (UniProt P04839); assay: NOX2-dependent H2O2 signal modulators, primary screen, NOX inhibitor project, cell-based, HEK293-NOX2, PMA-stimulated, Amplex Red fluorescence (AID 1159); details: 45 min, higher = more signal, called active from +8 up or from −8 down; further: test concentration not given here
[9] = biological target: NADPH oxidase 4 (Homo sapiens) (UniProt Q9NPH5); assay: NOX4-dependent H2O2 signal modulators, primary screen, NOX inhibitor project, cell-based, HEK293-NOX4, tetracycline-induced, Amplex Red fluorescence (AID 1160); details: 45 min, higher = more signal, called active from +8 up or from −8 down
[10] = biological target: NADPH oxidase 5 (Homo sapiens) (UniProt Q96PH1); assay: NOX5-dependent H2O2 signal modulators, primary screen, NOX inhibitor project, cell-based, HEK293-NOX5, Amplex Red fluorescence (AID 1161); details: HEK293-NOX5, ionomycin, 45 min, higher = more signal
[11] = A549 cell viability effects, profiling panel, calcein-AM fluorescence, 48 h, basal (AID 1162); details: higher = more signal; further: test concentration not given here
[12] = adipocyte viability effects, profiling panel, cell-based, 3T3-L1 adipocytes, calcein-AM fluorescence, 48 h, basal (AID 1163); details: 3T3-L1 adipocytes viability, higher = more signal; further: test concentration not given here
[13] = HepG2 cell viability effects, profiling panel, calcein-AM fluorescence, 48 h, basal (AID 1164); details: higher = more signal; further: test concentration not given here
[14] = MM1S cell viability effects, profiling panel, calcein-AM fluorescence, 48 h, basal (AID 1165); details: higher = more signal;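 further: viability of MM1S multiple myeloma cells under basal unstimulated conditions; test concentration not given here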
[15] = basal RPMI8226 viability, no added stimulus, profiling panel, cell-based, calcein-AM fluorescence, 48 h, PK04 Diversity Set (AID 1166); details: RPMI8226 myeloma viability, higher = more signal;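 further: cells grown under basal conditions without added stimulus; test concentration not given here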
[16] = basal HepG2 mitochondrial membrane potential changes, profiling panel, cell-based, JC-1 fluorescence, 24 h, 100 nL compound (AID 1167); details: higher = more signal; further: test concentration not given here
[17] = basal 3T3-L1 adipocyte mitochondrial potential changes, profiling panel, cell-based, JC-1 fluorescence, 3T3-L1 adipocytes, 24 h, 100 nL compound (AID 1168); details: JC-1 mitochondrial fluorescence, higher = more signal, called active from +8 up or from −8 down; further: test concentration not given here
[18] = basal RPMI8226 mitochondrial membrane potential changes, profiling panel, cell-based, JC-1 fluorescence, 24 h, 100 nL compound (AID 1169); details: RPMI8226 myeloma, JC-1 mitochondrial potential fluorescence, higher = more signal; further: test concentration not given here
[19] = basal MM1S mitochondrial membrane potential changes, profiling panel, cell-based, JC-1 fluorescence, 24 h, 100 nL compound (AID 1170); details: higher = more signal; further: test concentration not given here
[20] = A549 lung cancer cell viability effects, profiling panel, resazurin fluorescence, 24 h, PK04 Diversity Set (AID 1171); details: higher = more signal, called active from +8 up or from −8 down; further: test concentration not given here

Sequence of NADPH oxidase 5 (Homo sapiens) (Q96PH1 whole entry, looked up): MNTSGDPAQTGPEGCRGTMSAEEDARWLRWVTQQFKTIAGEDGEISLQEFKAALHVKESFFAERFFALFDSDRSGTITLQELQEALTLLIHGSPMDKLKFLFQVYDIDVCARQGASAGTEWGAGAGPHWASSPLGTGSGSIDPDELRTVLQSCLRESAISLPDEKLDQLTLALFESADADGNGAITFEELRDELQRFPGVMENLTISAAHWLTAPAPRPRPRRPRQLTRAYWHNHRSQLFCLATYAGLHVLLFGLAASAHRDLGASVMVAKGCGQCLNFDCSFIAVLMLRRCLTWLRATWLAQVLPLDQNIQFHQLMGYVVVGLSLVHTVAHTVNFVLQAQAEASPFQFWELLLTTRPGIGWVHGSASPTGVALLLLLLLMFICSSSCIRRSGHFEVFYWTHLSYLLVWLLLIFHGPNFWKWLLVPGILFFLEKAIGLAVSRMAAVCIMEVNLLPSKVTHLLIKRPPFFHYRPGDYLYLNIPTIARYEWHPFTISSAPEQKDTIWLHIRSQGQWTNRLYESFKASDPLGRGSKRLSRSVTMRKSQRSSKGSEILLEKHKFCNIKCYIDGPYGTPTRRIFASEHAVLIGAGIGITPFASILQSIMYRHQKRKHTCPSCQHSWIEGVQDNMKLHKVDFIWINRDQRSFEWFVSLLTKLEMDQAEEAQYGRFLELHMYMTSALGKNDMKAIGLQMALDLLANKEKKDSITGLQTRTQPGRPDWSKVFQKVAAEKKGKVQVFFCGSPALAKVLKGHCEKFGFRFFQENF
Sequence of NADPH oxidase 2 (Homo sapiens) (P04839 whole entry, looked up): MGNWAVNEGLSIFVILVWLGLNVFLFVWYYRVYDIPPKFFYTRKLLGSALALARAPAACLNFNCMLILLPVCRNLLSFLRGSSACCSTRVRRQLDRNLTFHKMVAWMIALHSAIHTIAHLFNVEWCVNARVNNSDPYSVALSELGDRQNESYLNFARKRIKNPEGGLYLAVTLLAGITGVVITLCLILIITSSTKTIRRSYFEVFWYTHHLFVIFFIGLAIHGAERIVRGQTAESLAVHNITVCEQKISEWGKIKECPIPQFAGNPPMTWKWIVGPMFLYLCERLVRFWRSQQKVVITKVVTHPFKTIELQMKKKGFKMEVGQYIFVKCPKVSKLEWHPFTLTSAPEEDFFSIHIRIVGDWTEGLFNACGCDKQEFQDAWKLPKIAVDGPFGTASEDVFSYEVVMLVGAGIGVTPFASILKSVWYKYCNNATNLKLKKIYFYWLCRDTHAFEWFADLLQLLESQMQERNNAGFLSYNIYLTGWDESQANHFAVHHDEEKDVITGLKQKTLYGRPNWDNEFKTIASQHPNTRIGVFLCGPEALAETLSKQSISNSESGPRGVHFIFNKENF
Sequence of NADPH oxidase 4 (Homo sapiens) (Q9NPH5 whole entry, looked up): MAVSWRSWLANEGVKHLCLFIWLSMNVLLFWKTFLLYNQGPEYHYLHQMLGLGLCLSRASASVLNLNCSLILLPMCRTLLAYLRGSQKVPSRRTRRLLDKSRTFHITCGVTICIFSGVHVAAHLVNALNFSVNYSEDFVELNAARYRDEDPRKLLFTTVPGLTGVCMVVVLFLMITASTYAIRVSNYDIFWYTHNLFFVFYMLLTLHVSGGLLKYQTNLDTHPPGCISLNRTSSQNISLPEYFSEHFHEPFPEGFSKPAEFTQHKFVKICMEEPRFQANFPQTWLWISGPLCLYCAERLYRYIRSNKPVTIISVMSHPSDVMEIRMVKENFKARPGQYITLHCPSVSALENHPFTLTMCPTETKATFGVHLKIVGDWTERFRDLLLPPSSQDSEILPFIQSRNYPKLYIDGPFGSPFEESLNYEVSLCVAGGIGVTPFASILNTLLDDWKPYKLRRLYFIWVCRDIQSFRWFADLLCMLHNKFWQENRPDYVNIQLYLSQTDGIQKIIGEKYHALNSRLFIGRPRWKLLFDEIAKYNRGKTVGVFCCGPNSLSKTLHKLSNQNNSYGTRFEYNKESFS

Row | Structure (SMILES) | z-score [1] | composite z-score [2] | z-score [3] | z-score [4] | z-score [5] | z-score [6] | z-score [7] | z-score [8] | z-score [9] | z-score [10] | z-score [11] | z-score [12] | z-score [13] | z-score [14] | z-score [15] | z-score [16] | z-score [17] | z-score [18] | z-score [19] | z-score [20]
1 | C=C(C(=O)CC[C@@H](OC(=O)c1cccnc1)c1cccc(OCCO)c1)C(C)C | 1.35 (inactive) | -0.309 | 13.8 (active) | 0.717 (inactive) | -0.204 (inactive) | -1.02 (inactive) | 0.62 | -0.967 (inactive) | -0.193 (inactive) | -1.84 | 0.281 | 0.568 | 1.19 | -1.27 | -0.855 | -0.0539 | -0.227 (inactive) | -0.706 | -0.928 | 0.508 (inactive)
2 | C=CCN1C(=O)[C@@]2(O[C@@H](CCO)[C@H]([Si](C)(C)c3ccc(OC)cc3)[C@H]2C)c2cc(N3CCCCC3=O)ccc21 | 0.424 (inactive) | 0.102 | 23.8 (active) | 7.85 (inactive) | -0.302 (inactive) | 1.9 (inactive) | 1.44 | -1.63 (inactive) | -0.258 (inactive) | -0.607 | -0.816 | 0.146 | -4.51 | -2.69 | -4.05 | -1.44 | -0.0545 (inactive) | -1.01 | -1.75 | -2.04 (inactive)
3 | COCCCNC(=O)[C@@]1(CCC(=O)OC(C)(C)C)N=C(c2ccc(OCCCO)cc2)O[C@H]1c1ccccc1 | 1.41 (inactive) | 0.0949 | 12.9 (active) | 1.15 (inactive) | 0.384 (inactive) | 0.566 (inactive) | -0.422 | -0.865 (inactive) | 0.388 (inactive) | 0.188 | 0.899 | -0.0512 | 0.317 | 0.32 | 0.678 | 0.842 | 2.11 (inactive) | 0.721 | -1.08 | -0.376 (inactive)
4 | CO[C@H]1O[C@H](CO)[C@@H](OC(=O)Nc2cccc(F)c2)[C@H](OC(=O)c2cc3ccccc3[nH]2)[C@H]1OC(=O)c1cc2ccccc2[nH]1 | 0.378 (inactive) | -0.0412 | 0.694 (inactive) | -1.02 (inactive) | -0.0952 (inactive) | -0.908 (inactive) | 2.06 | -2.38 (inactive) | -0.453 (inactive) | -3.81 | 1.16 | 0.437 | 0.387 | 0.0134 | 0.804 | -1.56 | 2.42 (inactive) | -0.397 | -0.415 | -2.49 (inactive)
5 | C=CCOC(=O)[C@H]1[C@@H]2C(=O)O[C@@H](c3ccccc3)[C@@H](c3ccccc3)N2[C@@H](c2ccc(OCCOC(=O)[C@@H]3C[C@@H]4C(=O)N[C@@H](Cc5ccccc5)C(=O)N4[C@@H]3c3ccc(O)cc3)cc2)[C@]12C(=O)Nc1ccc(I)cc12 | -0.402 (inactive) | 0.861 | 4.04 (inactive) | 2.18 (inactive) | 2.04 (inactive) | 1.38 (inactive) | -0.674 | 0.972 (inactive) | -1.15 (inactive) | 0.885 | -1.29 | -0.28 | 0.561 | -0.325 | -0.561 | -2.14 | 0.687 (inactive) | -0.398 | -1.03 | -0.454 (inactive)
6 | CCCCN1CC=CC23O[C@@H]4/C=C\CCCOC(=O)C4[C@H]2C(=O)N(CCCCCCO)[C@@H]3C1=O (stereo not given in full) | 2.36 (inactive) | 0.0927 | 1.81 (inactive) | -0.88 (inactive) | -0.75 (inactive) | -0.945 (inactive) | 3.08 | 0.873 (inactive) | 0.0146 (inactive) | 1.84 | -0.0075 | 1.61 | 0.331 | 1.42 | 0.88 | 0.608 | 1.38 (inactive) | 0.16 | -1.05 | 0.851 (inactive)
7 | COc1ccc(C(O)C2C=CC3C(=O)N(c4ccccc4)C(=O)C3N2Nc2ccccc2F)c2ccccc12 (stereo not given) | -0.462 (inactive) | 1.16 | 3.82 (inactive) | 1.71 (inactive) | 0.419 (inactive) | 1.05 (inactive) | -0.593 | -0.232 (inactive) | -1.7 (inactive) | -2.13 | 0.23 | -0.229 | -0.737 | -1.91 | -1.61 | -1.78 | 0.385 (inactive) | -0.172 | -0.754 | 0.473 (inactive)
8 | CCCCN1CC=CC23O[C@@H]4/C=C\CCC(C)OC(=O)C4[C@H]2C(=O)N(CCO)[C@@H]3C1=O (stereo not given in full) | 1.36 (inactive) | -0.386 | 2.6 (inactive) | 0.254 (inactive) | 0.336 (inactive) | 0.479 (inactive) | 0.7 | 1.01 (inactive) | 0.416 (inactive) | 2.29 | -0.266 | 0.555 | -0.406 | -0.0157 | -1.19 | 0.0609 | -0.0386 (inactive) | 0.881 | 0.213 | 0.265 (inactive)
9 | O=C1c2ccccc2[C@](Cc2ccccc2I)(C(=O)NCCN2CCOCC2)[C@H](c2ccc(CO)cc2)N1Cc1ccccc1C(F)(F)F | -2.6 (inactive) | 0.284 | 7.91 (inactive) | 1.13 (inactive) | 1.59 (inactive) | 0.65 (inactive) | 0.401 | -1.06 (inactive) | 0.814 (inactive) | 1.15 | 0.368 | 0.469 | -0.103 | -1.98 | -2.7 | 1.5 | 0.0392 (inactive) | -0.876 | -0.601 | -0.577 (inactive)
